# Compound activity from PubChem BioAssay.
# Shown are actives, neighbours in structure and some others; about 1.5% of the full set was active somewhere.
# MbtI inh – MbtI salicylate synthase inhibitors, primary screen, biochemical, fluorescence intensity; P9WFX0; purified MbtI enzyme, fluorescence intensity read-out; inhibition, % (test concentration not listed); actives 0.89% (n = 100,000); AID 493033, 2011; in the data active means inhibition mostly above about 56%, no sharp cut-off; inactive means mostly below about 77%
# Target sequence (P9WFX0 whole entry, looked up): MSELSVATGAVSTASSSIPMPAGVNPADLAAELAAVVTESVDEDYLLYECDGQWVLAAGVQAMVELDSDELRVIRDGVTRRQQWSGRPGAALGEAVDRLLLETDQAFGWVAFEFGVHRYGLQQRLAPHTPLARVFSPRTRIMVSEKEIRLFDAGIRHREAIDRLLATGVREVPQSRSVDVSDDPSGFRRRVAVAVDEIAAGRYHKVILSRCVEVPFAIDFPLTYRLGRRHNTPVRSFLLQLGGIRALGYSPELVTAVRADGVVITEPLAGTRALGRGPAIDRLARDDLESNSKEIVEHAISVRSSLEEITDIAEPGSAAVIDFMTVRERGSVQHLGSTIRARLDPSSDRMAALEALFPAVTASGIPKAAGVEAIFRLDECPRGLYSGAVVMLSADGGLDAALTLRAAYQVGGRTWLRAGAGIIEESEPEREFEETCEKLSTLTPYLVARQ
# PV pol inh – poliovirus RdRp elongation inhibitors, primary screen, biochemical, fluorescence polarization, total intensity | Genome polyprotein (Poliovirus type 1 (strain Mahoney)), P03300 | poliovirus polymerase elongation; active compounds read low | % elongation, % (compound at 16.7 µg/mL) | actives 0.66% (n = 150,000); in the data active means % elongation below about 90%
# Mtb MenB inh – M. tuberculosis MenB inhibitors, primary screen, biochemical, absorbance | AID 540299, 2011 | MenB enzyme assay, absorbance read-out | inhibition, % (no concentration beside the values) | actives 0.43% (n = 100,000) | 1,4-dihydroxy-2-naphthoyl-CoA synthase (Mycobacterium tuberculosis (strain ATCC 25618 / …; in the data active means inhibition above about 21%, passing the limit was not always enough
# * = called active by the depositor; i = inactive; / = no result shown.
SMILES,MbtI inh,PV pol inh,Mtb MenB inh
COc1ccc(Cc2nc3ccc(S(=O)(=O)N4CCOCC4)cc3[nH]2)cc1,1.0,100.0,1.0
O=C(O)C(Cc1cnc[nH]1)NS(=O)(=O)c1cccs1 (stereo not given),-0.2,104.0,14.8
Cc1ccc(C2=NNC(c3cccs3)S2)cc1 (stereo not given),/,72.0*,-3.3
S=c1[nH]nc(Cc2ccsc2)n1Cc1ccccc1,32.9,106.0,-4.9
O=C(CSc1ccc2ccccc2c1)NCCc1ccc(O)c(O)c1,92.8*,100.0,/
COc1cccc(/C=N/N2C(=O)CSC2=S)c1O,4.5,85.0*,-37.4
COc1ccc(Cn2c(=O)c(=O)oc3ccccc32)cc1OC,-37.1,101.0,-32.8
O=C(CS(=O)(=O)Cc1ccccc1)Nc1ccccn1,7.4,101.0,36.3*
COc1cccc(N2CCN(C(=O)Cn3ncc4c5ccccc5n(C)c4c3=O)CC2)c1,/,106.0,/
CCOC(=O)N1CCN(C(=O)C(NC(=O)c2ccc(C(C)(C)C)cc2)C(C)C)CC1 (stereo not given),-8.1,/,-3.6
O=C1Cc2ccccc2C(=O)N1c1ccccc1,-3.3,98.0,/
S=C(c1c[nH]c2ccccc12)N1CCCC1,-1.6,102.0,-29.7
O=c1c(=S)[nH]ccn1-c1ccccc1,92.6*,100.0,1.1
O=C1c2ccccc2C(=O)C2(O)OCCOC12O (stereo not given),115.2,90.0*,-4.4
CC1(C)CC(=O)C(C=NC2CCCC2)=C(O)C1,10.7,102.0,-13.9
c1ccc2c(c1)CCN(Cc1ccncc1)C2,-18.8,101.0,-18.9
NN(CCO)C(=S)NCc1ccc(Cl)cc1,0.7,104.0,-11.3
O=C(COc1ccccc1)N/N=C/c1ccccc1,-0.3,104.0,10.7
CC(C)Cn1cc(NC(=O)N2C(C)CCCC2C)c2ccccc2c1=O (stereo not given),29.9,92.0,-5.8
CCN(CC(=O)Nc1ccccc1OC)Cc1cc(=O)n2c(-c3ccccc3)csc2n1,3.8,102.0,3.2
Cc1ccc(NC(=O)Cn2cc(C#N)c3ccccc32)cc1,3.0,102.0,55.9*
CCCN1CCC(NC(=O)Nc2cccc(F)c2)CC1,-27.4,101.0,-24.7
O=C(Cn1c(SCc2ccccc2F)nc2cccnc21)Nc1ccc(F)c(Cl)c1,/,109.0,/
CC1(C)CSC(=NCc2ccccc2)N1C(=O)Cn1[nH]c(=O)c2ccccc2c1=O,-12.8,95.0,-41.9
O=C(COC(=O)C1CC1)Nc1ccccc1,-35.7,105.0,9.6
SMILES,MbtI inh,PV pol inh,Mtb MenB inh
COc1ccc(NC(=O)c2cc3ccc(O)cc3o/c2=N\O)cc1,8.3,101.0,32.1*
CC(C)CNC(=O)CSc1nnc(-c2ccc(Cl)cc2)n1N,-33.7,102.0,-12.1
CCOC(=O)c1sc2nc(COC(=O)c3ccc(OCc4c(C)noc4C)cc3)[nH]c(=O)c2c1C,-57.9,108.0,-23.6
COc1cccc(C(O)C(F)(F)F)c1 (stereo not given),8.1,100.0,28.8*
CC(=O)c1cccc(NC(=O)Nc2nnc(N3CCCC3)s2)c1,/,101.0,/
COC(=O)c1ccc2c(c1)NC(=O)CN2,129.4,117.0,0.7
Cc1nn(CCC#N)c2c1P(=S)(N1CCCCC1)OC(c1ccccc1)=N2 (stereo not given),51.3,90.0*,-57.1
CC1CCCC(C)N1C(=O)c1ccccc1N (stereo not given),6.2,101.0,8.3
CC(C)c1ccc(NC(=S)Nc2cccc(C(F)(F)F)c2)cc1,-2.5,106.0,-18.7
O=C(Oc1ccc(Cl)cc1Cl)c1ccc(Br)o1,-19.5,103.0,-13.6
COc1ccccc1CN(C)CCN,2.3,101.0,74.6*
Cc1ccc(C(N)=S)c(=O)[nH]1,172.6,85.0*,-54.9
O=C(c1scc2c1CCCC2)N1CCN(c2ccccc2O)CC1,/,105.0,-15.1
O=C(Cc1ccccc1)Nc1nc(-c2cccs2)cs1,-2.0,103.0,-16.1
O=C(Nc1ccc(F)cc1F)c1cc(-c2ccc(Cl)cc2)on1,/,103.0,/
COc1ccccc1NC(=O)Cn1c(=O)oc2cc(S(=O)(=O)NCc3ccccc3)ccc21,/,104.0,/
CCOc1cc(S(=O)(=O)NCc2ccc(OC)cc2)c(OCC)cc1-n1cnnn1,47.7,102.0,22.7
CC12COC3(C(=O)Nc4ccccc4)CC1CCC32C (stereo not given),-0.1,100.0,57.9*
O=C1CC2CCC(CN1)N2CC(=O)Nc1ccc(F)cc1 (stereo not given),-9.4,101.0,-26.0
Cc1cc(C)cc(NC(=O)N(CCC#N)Cc2ccccc2)c1,2.9,103.0,-16.3
COc1ccccc1NC(=O)CC(=O)Nc1ccccc1OC,-9.4,103.0,/
CCN1CCN(CC2CCCCC2)CC1,8.4,100.0,34.1*
COc1ccccc1NC(=O)CSCC(N)=O,95.4*,102.0,-24.3
CC1(C)OC(=O)C(=Cc2cccn2-c2ccc(S(N)(=O)=O)cc2)C(=O)O1,/,94.0,-187.0
COC(=O)c1c(-c2cccs2)csc1NC(=O)COc1ccccc1,/,66.0*,/
SMILES,MbtI inh,PV pol inh,Mtb MenB inh
COC(=O)C1C(O)=C(C=Nc2ccccc2)C(=O)CC1(C)C (stereo not given),30.9,101.0,33.8*
O=C1Cc2ccccc2C(=O)N1c1cccc(Cl)c1,-0.4,78.0*,-34.9
O=C(c1cc(=O)[nH]c2ccccc12)N1CCSC1=NCCc1ccccc1,-5.5,64.0*,-7.5
Cc1ccc(C)c(Cn2c(SCC(=O)NCc3ccccc3)nc3ccccc32)c1,/,102.0,/
CCOc1ccccc1N=C1SC(CC(=O)Nc2ccccc2)C(=O)N1Cc1ccco1 (stereo not given),-0.9,100.0,-21.9
Cc1sc2nc(CSC(C)C(=O)OCn3nnc4ccccc4c3=O)[nH]c(=O)c2c1C (stereo not given),23.8,108.0,-15.0
Cc1ccc(-n2[nH]c(=O)c(N=O)c2O)cc1C,17.0,78.0*,-28.0
O=c1c(Cl)c(Nc2ccc(F)cc2)cnn1-c1ccccc1,3.3,84.0*,2.5
CCCn1c(N)c(C(=O)CSc2nc3ccccc3c(=O)n2CCC)c(=O)[nH]c1=O,1.6,100.0,-18.4
Cn1nc(C(=O)N2CCCCC2)c2c1-c1ccccc1SC2,87.5*,101.0,-0.4
Cc1c(O)ccc(C(=O)COc2ccccc2)c1O,10.2,102.0,-7.0
CCOc1ccc(-c2nc(CN3CCN(S(=O)(=O)c4ccc(Cl)cc4)CC3)cs2)cc1,29.6,104.0,-23.0
OCC(CO)(CO)NC(=S)Nc1cc(Cl)cc(Cl)c1,25.9,105.0,-8.3
O=C1CSC(=S)N1/N=C/c1cccs1,33.6,99.0,-97.4
O=C(Cn1[nH]c(=O)c2ccccc2c1=O)N1CCSC1=NCc1ccccc1,-18.9,90.0*,1.7
Fc1ccc(Cn2[nH]nnc2=S)cc1,68.8*,96.0,-16.5
CCCCC(=O)c1ccc(C)[nH]c1=S,/,103.0,-2.9
S=c1[nH]n(Cc2ccccc2)c(=NCc2ccccc2)s1,65.0*,95.0,/
CC1(C)C(=O)N(c2cccc(Cl)c2)C(=O)C1(C)C,-15.8,98.0,0.6
Cc1cc(C)nc(NC(=O)CSC(=S)N2CCOCC2)n1,0.5,101.0,1.2
Nc1ccccc1C(=O)CSc1ccccn1,58.1,101.0,-64.6
CCOC(=O)c1sc(N)c(C#N)c1COC(=O)c1ccc(S(=O)(=O)N2CCCC2)cc1,2.2,45.0,-4.6
COc1cccc(N2CCN(C(=O)CCCn3sc4ccccc4c3=O)CC2)c1,96.8*,99.0,-40.1
CC1(C)C=C(O)C(C2(O)C(=O)c3ccccc3C2=O)C(=O)C1 (stereo not given),/,19.0*,-27.8
c1nc2c3sc4nc(N5CCOCC5)c5c(c4c3ncn2n1)CCC5,0.5,100.0,28.3*
CN(C)CCN(C)Cc1ccccc1,-25.0,101.0,-15.8
